Bioassay records as filed in PubChem BioAssay.
A selection: hits, their analogues and other compounds. The true share with any hit is near 2.2%.
GLP-1R inv ag – acts as inverse agonist at human GLP-1 receptor. HEK293 GLP-1R CRE-luciferase, luminescence, 24 h; GLP-1R form is constitutively active. Potency, µM (top dose mostly 38.3 µM), most hits filed as inhibitors. 410,000 compounds, 1.6% hits. AID 624417; note: nearly all actives have a fitted effect of over 55% in size
Target sequence (P43220 whole entry, looked up): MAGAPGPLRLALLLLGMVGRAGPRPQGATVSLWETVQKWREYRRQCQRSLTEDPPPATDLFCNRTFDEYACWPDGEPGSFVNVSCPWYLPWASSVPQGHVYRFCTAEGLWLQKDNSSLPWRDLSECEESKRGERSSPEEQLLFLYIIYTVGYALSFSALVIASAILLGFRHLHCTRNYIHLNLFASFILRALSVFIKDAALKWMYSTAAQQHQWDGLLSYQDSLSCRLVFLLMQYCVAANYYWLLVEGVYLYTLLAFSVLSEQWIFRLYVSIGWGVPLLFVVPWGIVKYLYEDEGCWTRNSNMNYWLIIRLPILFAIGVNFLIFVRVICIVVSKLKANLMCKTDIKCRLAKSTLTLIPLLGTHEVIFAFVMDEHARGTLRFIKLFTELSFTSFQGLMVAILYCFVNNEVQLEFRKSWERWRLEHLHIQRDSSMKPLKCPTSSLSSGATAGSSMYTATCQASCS
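Inverse agonism was detected as reduced cAMP-driven luciferase luminescence after 24 h compound treatment. The cells were HEK293 clones expressing constitutively active human GLP-1R with the reporter. Reporter-only and GPR119 cell lines served as counterscreen controls.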
CCT modulator – modulators of cytosolic chaperonin (CCT/TRiC) activity. AID 651819. purified chaperonin ATPase assay, HTRF ADP detection, 30 min. 360,000 compounds, 0.3% hits. activity change, % (test concentration not listed), hits read low; in the data active = activity change below about -30%
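We incubate TRiC, 40 or 20 nM final, with library compounds at 76 uM and 10 uM ATP for 30 min at 37 °C. ADP formed is detected with Transcreener HTRF reagents after 30 min at room temperature.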
HEK293 tox – cytotoxicity counter-screen for GLP-1 receptor inverse agonists; 410,000 compounds, 0.13% hits; Potency, µM (series often up to 38.3 µM), usual class: inhibitors; AID 624418; HEK293 cAMP-luciferase reporter cells, luminescence, 24 h;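 note: loss of luciferase light is scored as toxicity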
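To flag toxic compounds, the library was rerun on cells for 24 hr at 37 deg C and 5% CO2. Viability-linked luminescence was captured 12 min after adding luciferase detection reagent.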
Mm-Cpn inhibitor – M. maripaludis TRiC chaperonin inhibition; 330,000 compounds, 0.031% hits; purified Mm-Cpn ATPase, ADP Transcreener TR-FRET; Potency, µM (highest dose often 76.9 µM), most hits filed as inhibitors; AID 504842; note: nearly all actives have a fitted effect of over 80% in size
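ATP (10 uM final) was added to archaeal chaperonin (25 nM final) after 10 min exposure to test compound at 37°C; after 30 min further incubation, ADP was detected by competitive TR-FRET.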
uPA generation – inhibitors of cell surface uPA generation. 330,000 compounds, 0.31% hits. Potency, µM (highest dose often 38.3 µM), usual class: inhibitors. cell surface uPA generation assay, qHTS. AID 540303; active = well fitted inhibition curve with a large enough effect; inconclusive = small, poorly fitted or top-dose-only effect; inactive = no such curve, though single readings can be large or run the other way; tested in mouse RAW 264.7 cells; note: nearly all actives have a fitted effect of over 55% in size
GLP-1R agonist – agonists of human GLP-1 receptor; 380,000 compounds, 0.007% hits; Potency, µM (top dose mostly 45.6 µM), most hits filed as activators; HEK293 GLP-1R CRE-luciferase, luminescence, 4-6 h; cells express a hypersensitive GLP-1R form; P43220
Hits are given with their value; - = inactive; ? = inconclusive; . = not tested or not shown. Unless noted, calls come from the whole dose curve; as a rule, active = well fitted curve in the direction sought with a large enough effect; inconclusive = small, poorly fitted or top-dose-only effect, or another doubt; inactive = no such curve, though single readings can be large; an effect the other way counts as inactive or inconclusive.

SMILES	GLP-1R inv ag	CCT modulator	HEK293 tox	Mm-Cpn inhibitor	uPA generation	GLP-1R agonist
Cc1[nH]c2ccccc2c1C(=O)CCl	-	-	-	-	8.9µM	-
Clc1cccc(-c2nc(NCCN3CCOCC3)c3ccccc3n2)c1	7.1µM	-	-	-	-	-
CC(C)N(C(=O)[C@H]1CC(CC(=O)NCc2ccco2)C(=O)N2CCc3c([nH]c4ccccc34)[C@]12C)C(C)C (stereo partly drawn)	-	-	-	-	-	-
CN(C)c1ccc(-c2[nH][nH]c(=O)c2NC(=O)c2ccc3ccccc3n2)cc1	-	-	-	.	.	-
COc1ccc(C(=O)N(CCc2ccccc2)Cc2ccccc2)cc1S(=O)(=O)N1CCOCC1	?	-	-	-	-	-
CCCCc1ccc(NC(=O)Nc2cc(C)nn2C)cc1	?	-111.3	-	-	-	-
O=c1cc2c(nn1Cc1ccccc1Cl)-c1ccccc1CC2	10µM	-	-	-	-	?
COc1ccc(Cl)cc1NC(=O)Cn1cnc2sc(C)c(S(=O)(=O)N3CCN(c4ccccc4OC)CC3)c2c1=O	-	.	-	.	.	.
O=C1Nc2cc(C(=O)N3CCN(c4ccccn4)CC3)ccc2S/C1=C\c1ccccc1	-	-42	-	-	-	-
COc1ccc(N(CC(=O)NC2CC3CCC2C3)S(=O)(=O)c2ccc(C)cc2)cc1 (stereo not drawn)	10µM	-	-	-	-	-
CCN(CC)c1ccc(/C=C/c2cc(-c3ccccc3)c3ccccc3n2)cc1	?	-	-	35µM	-	-
O=C(CN1CCN(S(=O)(=O)c2ccccc2)CC1)Nc1cccc(C(F)(F)F)c1	4.5µM	-	-	-	-	-
CCc1ccccc1NC(=O)CN(c1ccccc1OC)S(=O)(=O)c1ccc(C)cc1	?	.	-	.	.	-
Cc1ccccc1OCCSc1nc2ccc(NC(=O)c3cccs3)cc2s1	13µM	.	-	.	.	.
Cc1cccn2c(=O)c3cc(C(=O)NCCc4ccc(S(N)(=O)=O)cc4)n(C)c3nc12	-	.	-	.	.	.
CN1CCN(NC(=O)c2cn(-c3ccccc3)nc2-c2cccc(Br)c2)CC1	3.2µM	-	?	-	-	-
COc1ncnc2c1ncn2CCCNCC(c1ccccc1)c1ccccc1	-	-	-	.	.	-
CCC(=O)N1CCc2cc(CNC(=O)c3ccccc3C)ccc21	-	.	-	.	.	.
COc1cc(OC)c(N(C)C(=O)Cn2ncc3c([nH]c4ccccc43)c2=O)cc1Cl	-	.	-	.	.	.
Cc1ccc(-c2cc(C(=O)N3CCN(c4ccccc4O)CC3)c3ccccc3n2)cc1	?	-	?	-	-	-
Cc1ccc(CSC2=Nc3ccccc3C3=NC(CC(=O)NC4CCCCC4)C(=O)N23)cc1 (stereo not drawn)	-	.	-	.	.	.
COc1cc(-c2cc(C(=O)Nc3ccc(S(=O)(=O)NCc4ccco4)cc3)c3ccccc3n2)cc(OC)c1OC	2µM	-	-	?	-	-
CC1=C(C(=O)Nc2ccccc2)C(c2ccncc2)n2nc(SCc3ccccc3F)nc2N1 (stereo not drawn)	-	.	-	.	.	-
N#C/C(=C\c1ccc(O)c(O)c1)C(=O)N1CCc2ccccc21	-	-	-	-	3.55µM	-
COc1ccc(CCNC(=O)c2cc3c(=O)[nH]c4ccc(C)cc4c3s2)cc1OC	-	.	-	.	.	-
SMILES	GLP-1R inv ag	CCT modulator	HEK293 tox	Mm-Cpn inhibitor	uPA generation	GLP-1R agonist
CCOC(=O)C1CCN(C(=O)Cn2nc(C)n3cccc3c2=O)CC1	-	-	-	-	-	-
CC1(C(=O)Nc2cccc3c2CCCC3)CCN1C(=O)CCC1CCCC1 (stereo not drawn)	11.2µM	-	-	.	.	-
Cc1nn(CC(=O)N2CCC(C)CC2)c(=O)c2cccn12	-	-55	-	-	?	-
Cc1ccc(S(=O)(=O)N2[C@@H](c3ccc(Br)cc3)C(C(=O)O)=CC[C@H]2c2ccc(Cl)cc2)cc1	11µM	-	-	-	-	-
C=CC[C@H](CC(=O)NCCO)C(=O)N[C@H](COC(=O)[C@@H](CC=C)Cc1ccc(F)cc1)Cc1ccccc1	10µM	-	?	-	-	-
Cc1cc(C)c(S(=O)(=O)NCCc2sc3nc(-c4ccc(F)cc4)nn3c2C)c(C)c1	?	.	-	.	.	.
CC1(C)Cc2c(cnn2-c2ccccc2)C(=O)/C1=N\NC(=O)c1ccccc1O	11µM	-	-	-	-	-
COCCn1c(C)cc(C(=O)CSc2nnnn2C2CCCC2)c1C	2.2µM	-	-	-	-	-
CC(C)NCCOCCSc1ccc(Cl)cc1	13µM	-	-	-	-	-
